# Source: PubChem BioAssay (National Center for Advancing Translational Sciences (NCATS))
# BAZ2B inh – blocks human BAZ2B | Q9UIF8 | AlphaScreen BAZ2B-H3K14Ac peptide displacement | Potency, µM (highest dose often 114 µM), without a hit: top-dose activity change, negative = inhibition, actives largely listed as inhibitors | actives 4.4% (n = 360,000); further: potency means the concentration at half of the fitted maximal effect; on the % scale 0 is the no-effect control and ±100 the full control effect; nearly all actives have a fitted effect of over 60% in size
#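 AlphaScreen displacement of biotin-H3(5-23)K14Ac peptide (50 nM final) from BAZ2B (50 nM final) in PBS pH 7.4, 0.01% Tween-20; complex preformed 30 min RT, then compounds (top 110 uM) 30 min RT, beads 20 min dark.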
# Sfp inh – Sfp phosphopantetheinyl transferase inhibition; Potency, µM, inactives show largest response in the series, negative = inhibition, most hits filed as inhibitors; Biochemical Sfp PPTase activity, qHTS; actives 3.5% (n = 310,000);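 further: the enzyme is Sfp with the accession as filed and its product quenches rhodamine fluorescence; potency means the concentration at half of the fitted maximal effect; 0% = enzyme reaction without inhibitor and -100% = no enzyme wells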
#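 With Hepes-Na pH 7.6 buffer containing 10 mM MgCl2, Sfp (15 nM) modified BHQ-2-YbbR (12.5 uM) using rhodamine-CoA (5 uM). Two reads 30 minutes apart at 525/598 nm yielded each well's rate.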
# G9a block – inhibitors of human histone lysine methyltransferase G9a; Potency, µM (series often up to 102 µM), inactives show at the top dose activity, negative = inhibition, hits mostly inhibitors; G9a H3K9 monomethylation, AlphaScreen, 2 h; actives 8.8% (n = 350,000); Q96KQ7; AID 504332; further: potency means the concentration at half of the fitted maximal effect; on the % scale 0 is the no-effect control and ±100 the full control effect; nearly all actives have a fitted effect of over 75% in size
#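 Step 1: enzyme (final 20 nM) with compound, 15 min RT. Step 2: substrate peptide 500 nM and SAM 20 uM, 2 h RT. Step 3: anti-H3K9me1 antibody and AlphaScreen beads, 10 min, then plate read.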
# JMJD2A Tudor – JMJD2A Tudor domain (human) inhibition | O75164 | AlphaScreen JMJD2A-Tudor / H3K4me3 peptide binding | Potency, µM (highest dose often 114 µM), inactives show top-dose activity change, negative = inhibition, hits mostly inhibitors | actives 4.4% (n = 390,000) | AID 504339; further: potency means the concentration at half of the fitted maximal effect; on the % scale 0 is the no-effect control and ±100 the full control effect; nearly all actives have a fitted effect of over 50% in size
# HP1b chromo inh – HP1-beta chromodomain-methylated histone interaction inhibition | P83916 | AlphaScreen HP1-beta / biotin-H3K9me3 peptide binding | Potency, µM (series often up to 114 µM), inactives show top-dose activity change, negative = inhibition, hits mostly inhibitors | actives 0.56% (n = 390,000) | AID 540317; further: potency means the concentration at half of the fitted maximal effect; nearly all actives have a fitted effect of over 70% in size
#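 AlphaScreen: HP1-beta (50 nM) preformed 30 min with biotin-H3(1-18)K9me3 peptide (50 nM) in PBS pH 7.4, 0.01% Tween-20. Compound added for 30 min at RT, then streptavidin donor/nickel chelate acceptor beads (10 ug/mL) for 30 min.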
# Sfp inh conf – Sfp phosphopantetheinyl transferase inhibition, confirmation | Potency, µM (highest dose often 114 µM), inactives show at the top dose activity change, negative = inhibition, actives largely listed as inhibitors | actives 79% (n = 380) | Sfp PPTase enzymatic assay, qHTS titration | shares compounds with Sfp inh | AID 2701;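 further: potency means the concentration at half of the fitted maximal effect; plate controls were uninhibited Sfp reaction for no effect and no enzyme control for full effect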
# Sfp PPTase gel – Inhibits B. subtilis Sfp phosphopantetheinylation; actives 20% (n = 210); shares compounds with Sfp inh; purified Sfp, gel-based phosphopantetheinylation read-out; Potency, µM, most hits filed as inhibitors; AID 2707;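 active means potency below 100 µM; inconclusive means dose-dependent response but potency above 100 µM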;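 further: band intensities scaled against SCH202676 control wells before curve fitting; potency is an IC50 for inhibitors of Sfp transfer activity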
# An asterisk follows results filed as active; i = inactive; ? = inconclusive; . = not tested or not shown; [ ] = remark or other dose. Shown are actives, neighbours in structure and some others; about 12% of the full set was active somewhere. Unless noted, the call rests on the fitted dose curve; in most records, active means well fitted curve in the direction sought with a large enough effect; inconclusive means small, poorly fitted or top-dose-only effect, or another doubt; inactive means no such curve, though single readings can be large; an effect the other way counts as inactive or inconclusive.
SMILES,BAZ2B inh,Sfp inh,G9a block,JMJD2A Tudor,HP1b chromo inh,Sfp inh conf,Sfp PPTase gel
CC(=O)N1CCc2cc(S(=O)(=O)NC(Cc3ccccc3)C(=O)Nc3cc(C)cc(C)c3)ccc21 (stereo not given),.,.,-35%[59 µM],-8%,29%,.,.
CCN(CC)S(=O)(=O)c1ccc2c(c1)nc(CCC(=O)O)n2C,-19%,20µM*,25µM*,-15%[11.4 µM],15%,47µM*,.
Cc1ccc(CN2CCN(/N=C\C=C\c3ccccc3)CC2)cc1,28µM*,-12%,35µM*,40µM*,?,.,.
O=C(c1ccco1)N1CCN(C(=S)Nc2ccccc2Cl)CC1,-1%,19%,.,-13%,27%,.,.
O=C(O)c1cc(/C=C/C(=O)c2cc(F)ccc2O)c2c(c1)COCO2,50µM*,22µM*,.,?,-6%,47µM*,i
Cc1cc(/C=N/NC(N)=S)c(C)n1-c1ccc(Cl)cc1,-30%,-10%,-7%[59 µM],?,-21%,.,.
O=C(NCc1ccc2[nH]c3c(c2c1)CCCC3)N1CCOCC1,-1%,-18%,?,.,.,.,.
Cc1ccccc1-n1nc(-c2ccc(N)cc2)cc1N,-25%,14µM*,?,?,4%,2%,i
CCCCOc1ccc(N2C(=O)CC(N(CCc3ccccc3)C(=O)/C=C/C(=O)O)C2=O)cc1 (stereo not given),-4%,5%,?,-32%,-5%,.,.
Cc1cc2ccccc2cc1CN1CCOCC1,.,14%,-11%[59 µM],3%,25%,.,.
COc1ccc2c(c1)CCc1sc(NC(=O)c3ccco3)nc1-2,-34%,?,40µM*,-30%,-16%,.,.
N#C/C(=C/c1ccc(N2CCCCC2)o1)c1cccc(F)c1,40µM*,2.8µM*,2.5µM*,45µM*,?,21µM*,19µM*
O=C(CCc1ccc(S(=O)(=O)N2CCOCC2)cc1)Nc1ccc(F)c(F)c1F,.,.,.,-19%,24%,.,.
CC(C)(C)NC(=O)C(c1cccnc1)N(C(=O)c1ccc(Cl)nc1)C1CCCC1 (stereo not given),56µM*,3.5µM*,2.8µM*,0%,24%,0%,i
CC/C(O)=C(/C#N)c1nnc2n1CCCCC2,79µM*,14µM*,?,28µM*,21%,3%,i
COc1ccc(CC(=O)OCC(=O)NCc2ccccc2Cl)cc1,-1%,6%,1%,-4%,29%,.,.
O=C(CSc1n[nH]c(-c2ccccc2O)n1)N1CCOCC1,?,3.5µM*,26%,-4%,26%,15%,i
O=[N+]([O-])c1ccc2nc(-c3ccc(Cl)cc3)[nH]c2c1,-4%,0.35µM*,40µM*,-20%,11%,-3%,56µM*
COc1cccc(CN(C)Cc2nc(C3CC3)no2)c1,2%,8%,21%,0%,16%,.,.
Cc1ccc(S(=O)(=O)N2CC(=O)NC(=O)C2)cc1,-11%,6%,-5%[59 µM],8%,17%,.,.
O=C1CS(=O)(=O)C2(C(=O)N(Cc3ccccc3)c3ccccc32)N1c1ccc(F)c(Cl)c1 (stereo not given),-2%[57.1 µM],.,?,-15%,25%,.,.
COc1ccc(/C=C2/SC(c3ccc(C)cc3)=NC2=O)cc1OC,-32%,32µM*,2.8µM*,50µM*,?,.,.
Cc1cc(C(F)(F)F)nn1Cc1ccc(C(=O)NCc2ccco2)o1,19%,0.89µM*,?,-29%,31%,47µM*,.
CCn1cc(-c2n[nH]c(=S)n2-c2ccc(C)cc2Br)c(=O)c2ccc(C)nc21,-5%,6%,10µM*,?,55%,.,.
